“And” between values parts separate entries of the source, which are not always exact repeats. Equal entries are not always repeated. Inconclusive results are not listed. The source made the active and inactive calls. Calls come from the whole dose curve; as a rule, active = well fitted curve in the direction sought with a large enough effect in the repeat runs; inconclusive = weak or mixed curves; inactive = no such curve, though single readings can be large; an effect the other way counts as inactive or inconclusive.
Experiments:
[1] = Human pregnane X receptor (PXR) small molecule agonists, qHTS cell viability counter screen (AID 1346977); note: nearly all actives have a fitted effect of over 50% in size; note: potency is the fitted concentration of half-maximal effect
Summary of the method: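 After a 5hr pre-incubation, PXR-Luc HepG2 cells received compounds plus positive control in DMSO and were kept 24hr at 37C. Cell viability was quantified by fluorescence from CellTiter-Fluor added for the final hour.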

[2] = Caspase-3/7 induction in HepG2 cells by small molecules, qHTS assay (AID 1346978); note: nearly all actives have a fitted effect of over 15% in size
Summary of the method: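 Wild-type HepG2 cells (2,000/well) were settled 5 h at 37 C, 5% CO2, then exposed to compounds in DMSO for 17 h. Caspase-3/7 activity was read by luminescence 30 min after adding Caspase-Glo 3/7 reagent at room temperature.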

[3] = Caspase-3/7 induction in CHO-K1 cells by small molecules, qHTS cell viability counter screen (AID 1346979); note: nearly all actives have a fitted effect of over 35% in size; note: potency is the fitted concentration of half-maximal effect
Summary of the method: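 Multiplexed with Caspase-Glo 3/7 in CHO-K1 cells, this counter screen added CellTiter-Fluor after 16hr of compound exposure and recorded fluorescence 1hr later.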

[4] = Caspase-3/7 induction in CHO-K1 cells by small molecules, qHTS assay (AID 1346980); note: nearly all actives have a fitted effect of over 15% in size
Summary of the method: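 Wild-type cells were seeded at 1,500 per well and settled 5 hr at 37 C, 5% CO2, then exposed to DMSO-dissolved compounds for 17 hr. Caspase-Glo 3/7 reagent was added, and luminescence was read after 30min at room temperature.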

[5] = Caspase-3/7 induction in HepG2 cells by small molecules, qHTS cell viability counter screen (AID 1346981); note: series mostly up to about 92 µM; nearly all actives have a fitted effect of over 30% in size
Summary of the method: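 Treatment of HepG2 cells with DMSO-delivered compounds ran 16 hr at 37 C following a 5-hr pre-incubation of 2,000 cells/well. CellTiter-Fluor fluorescence, read after 1 hr, served as the viability measure in a qHTS format.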

[6] = molecular target: Cytochrome P450 2D6 (Homo sapiens) (UniProt P10635); assay: Cytochrome P450 Family 2 Subfamily D Member 6 (CYP2D6) small molecule antagonists: luciferase reporter qHTS assay (AID 1671196); note: nearly all actives have a fitted effect of over 50% in size; note: potency is the fitted concentration of half-maximal effect
Summary of the method: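 Chemicals tested for interference with CYP2D6 activity; proluciferin substrate, NADPH regeneration, 1 h at room temperature, luminescent detection.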

[7] = molecular target: Nuclear receptor subfamily 1 group I member 2 (Homo sapiens) (UniProt O75469); assay: Human pregnane X receptor (PXR) small molecule agonists, qHTS assay (AID 1346982); note: nearly all actives have a fitted effect of over 35% in size; note: potency is the fitted concentration of half-maximal effect
Summary of the method: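 Stable HepG2 line reporting PXR-mediated CYP3A4 expression via luciferase. Treatment: 24 hr with compounds in DMSO at 37 C. Detection: ONE-Glo luminescence.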

[8] = molecular target: Nuclear receptor subfamily 1 group I member 2 (Rattus norvegicus) (UniProt Q9R1A7); assay: Rat pregnane X receptor (rPXR) activation by small molecules, qHTS assay (AID 1346983); conditions: rPXR luciferase reporter cells, One-Glo luminescence, 24 h; max activation: stronger effect = higher value; note: nearly all actives have a fitted effect of over 20% in size; note: potency is the fitted concentration of half-maximal effect
Summary of the method: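 Cell-based rPXR luciferase reporter assay, 2,000 cells per well, rested 5hr at 37 C before compound addition in DMSO, then 24 hr at 37 C. One-Glo reagent was added and luminescence read after 30 min at room temperature.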

[9] = molecular target: Nuclear receptor subfamily 1 group I member 2 (Homo sapiens) (UniProt O75469); assay: CYP3A4 induction through human pregnane X receptor (PXR) by small molecules, qHTS assay (AID 1346984); note: nearly all actives have a fitted effect of over 40% in size; note: potency is the fitted concentration of half-maximal effect
Summary of the method: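 After 24 h at 37C with compound, DPX-2 cells (HepG2, co-transfected PXR response element and CYP3A4 promoter-luciferase) got 3uM final P450-Glo Luciferin-IPA for 3 h; One-Glo luminescence followed.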

[10] = molecular target: Nuclear receptor subfamily 1 group I member 2 (Homo sapiens) (UniProt O75469); assay: Human pregnane X receptor (PXR) activation by small molecules, qHTS assay (AID 1346985); note: nearly all actives have a fitted effect of over 40% in size; note: potency is the fitted concentration of half-maximal effect
Summary of the method: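 DPX-2 cells (HepG2 co-transfected with a PXR response element and a CYP3A4-promoter luciferase construct) were seeded at 2,000 per well, rested 5 hr at 37C, then exposed to DMSO-dissolved compounds for 24 hr. Activation was read as luciferase luminescence.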
% is set by controls: 0 for no effect and ±100 for the full control effect.

Nuclear receptor subfamily 1 group I member 2 (Rattus norvegicus), sequence (Q9R1A7 whole entry, looked up): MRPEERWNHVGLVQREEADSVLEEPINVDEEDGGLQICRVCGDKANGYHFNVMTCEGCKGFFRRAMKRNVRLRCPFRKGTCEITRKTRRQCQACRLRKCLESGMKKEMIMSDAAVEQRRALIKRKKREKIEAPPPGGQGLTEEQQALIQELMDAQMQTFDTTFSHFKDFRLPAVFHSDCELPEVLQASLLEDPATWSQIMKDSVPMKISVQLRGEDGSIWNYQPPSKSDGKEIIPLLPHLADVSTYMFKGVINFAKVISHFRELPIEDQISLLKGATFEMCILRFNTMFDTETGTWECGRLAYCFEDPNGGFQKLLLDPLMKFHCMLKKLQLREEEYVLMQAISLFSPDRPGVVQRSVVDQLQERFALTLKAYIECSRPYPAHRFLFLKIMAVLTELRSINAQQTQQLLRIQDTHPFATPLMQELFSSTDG
Cytochrome P450 2D6 (Homo sapiens), sequence (P10635 whole entry, looked up): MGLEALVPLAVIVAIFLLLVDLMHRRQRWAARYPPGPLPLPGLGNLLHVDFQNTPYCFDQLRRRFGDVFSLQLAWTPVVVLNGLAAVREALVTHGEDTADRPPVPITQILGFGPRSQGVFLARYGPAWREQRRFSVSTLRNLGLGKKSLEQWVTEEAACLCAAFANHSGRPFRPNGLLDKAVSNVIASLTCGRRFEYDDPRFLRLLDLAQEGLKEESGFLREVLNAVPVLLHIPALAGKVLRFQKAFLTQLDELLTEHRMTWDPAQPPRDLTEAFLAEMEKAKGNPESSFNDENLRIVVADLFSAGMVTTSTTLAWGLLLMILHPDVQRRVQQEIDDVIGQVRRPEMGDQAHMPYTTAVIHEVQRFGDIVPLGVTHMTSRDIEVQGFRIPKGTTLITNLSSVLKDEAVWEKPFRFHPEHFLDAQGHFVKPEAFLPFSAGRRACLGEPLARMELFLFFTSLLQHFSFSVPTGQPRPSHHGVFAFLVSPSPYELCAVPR
Nuclear receptor subfamily 1 group I member 2 (Homo sapiens), sequence (O75469 whole entry, looked up): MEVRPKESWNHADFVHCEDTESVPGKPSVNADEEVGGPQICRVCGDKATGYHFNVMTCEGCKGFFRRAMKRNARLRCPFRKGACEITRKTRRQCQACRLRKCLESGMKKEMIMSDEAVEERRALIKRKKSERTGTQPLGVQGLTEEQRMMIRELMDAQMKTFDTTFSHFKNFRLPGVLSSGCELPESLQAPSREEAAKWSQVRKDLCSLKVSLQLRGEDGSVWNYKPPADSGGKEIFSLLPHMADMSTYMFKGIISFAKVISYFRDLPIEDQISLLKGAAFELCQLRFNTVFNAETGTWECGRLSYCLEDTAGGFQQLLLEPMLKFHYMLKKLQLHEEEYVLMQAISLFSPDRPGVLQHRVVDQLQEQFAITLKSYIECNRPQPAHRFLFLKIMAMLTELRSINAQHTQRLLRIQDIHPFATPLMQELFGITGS

COC(=O)C1=C(C)NC(C)=C(C(=O)OCC(C)=O)C1c1ccccc1[N+](=O)[O-] (stereo not drawn)
inactive: Potency [1] | outcome [2] | Potency [3] | outcome [4] | outcome [5] | Potency [6]

Oc1ccc2c(c1)OC[C@@H](N1CCC(O)(c3ccc(F)cc3)CC1)[C@H]2O
active: Potency [7] 11.9 µM
inactive: Potency [1] | outcome [2] | Potency [3] | outcome [5]

NS(=O)(=O)c1cc(C2(O)NC(=O)c3ccccc32)ccc1Cl (stereo not drawn)
inactive: Potency [1] | outcome [2] | Potency [3] | outcome [4] | outcome [5] | max activation [8] -0.257% | Potency [6]

Cc1onc(-c2ccccc2)c1-c1ccc(S(N)(=O)=O)cc1
inactive: Potency [1] | outcome [2] | Potency [3] | outcome [4] | outcome [5] | max activation [8] -3.92%

NC(=O)c1ncn([C@@H]2O[C@H](CO)[C@@H](O)[C@H]2O)c1O
inactive: Potency [1] | outcome [2] | Potency [3] | outcome [5] | Potency [7] | max activation [8] -0.429% | Potency [9] | Potency [10]

CSc1nc(NC2CC2)nc(NC(C)(C)C)n1
active: Potency [7] 21.7 µM
inactive: Potency [1] | outcome [2] | Potency [3] | outcome [4]

NCCNC(=O)c1ccc(Cl)cn1
inactive: Potency [1] | outcome [2] | Potency [3] | outcome [5] | Potency [7] | max activation [8] -1.85% | Potency [9] | Potency [10]

CC(=O)CCc1ccc(O)cc1
inactive: Potency [1] | outcome [2] | Potency [3] | outcome [5] | Potency [7]

Nc1ccc2cc(S(=O)(=O)O)ccc2c1
inactive: Potency [1] | outcome [2] | Potency [3] | outcome [4] | outcome [5]
active: Potency [6] 39.9 µM

C#CC(O)C(CC)CCCC (stereo not drawn)
inactive: Potency [1] | outcome [2] | Potency [3] | outcome [4] | outcome [5] | Potency [6]

CCC(C)(C)C1CCC(OC)CC1 (stereo not drawn)
active: Potency [7] 30.6 µM
inactive: Potency [1] | outcome [2] | Potency [3] | outcome [4]

C(=C(c1ccccc1)c1ccccc1)c1ccccc1
inactive: Potency [1] | outcome [2] | Potency [3] | outcome [4] | outcome [5] | Potency [6]

CCC(=O)/C=C/c1ccc(OC)cc1
inactive: Potency [1] | outcome [2] | Potency [3] | outcome [4] | outcome [5] | Potency [6]

Nc1nc2c(ncn2CCC(CO)CO)c(=O)[nH]1
inactive: Potency [1] | outcome [2] | Potency [3] | outcome [5] | Potency [7] | max activation [8] 3.6% | Potency [9] | Potency [10] | Potency [6]

N#CC1(O)CCCCC1
inactive: outcome [2] | outcome [4]
active: Potency [1] 17.4 µM | Potency [3] 27.5 µM | Potency [7] 17.4 µM

C=CCOCC(O)CS(=O)(=O)O (stereo not drawn)
inactive: Potency [1] | outcome [2] | Potency [3] | outcome [4] | Potency [7] | Potency [6]

Cc1ccc(N)cc1[N+](=O)[O-]
active: Potency [7] 10.9 µM
inactive: Potency [1] | outcome [2] | Potency [3] | outcome [5]

OCC(CO)(CO)COCC(CO)(CO)CO
inactive: Potency [1] | outcome [2] | Potency [3] | outcome [4] | outcome [5] | Potency [7] | Potency [6]

CC(C)(O)Cc1ccccc1
inactive: Potency [1] | outcome [2] | Potency [3] | outcome [4] | outcome [5] | Potency [7] | Potency [6]

CC(C)c1ccc2oc3nc(N)c(C(=O)O)cc3c(=O)c2c1
inactive: Potency [1] | outcome [2] | Potency [3] | outcome [5] | Potency [9] | Potency [10]
active: Potency [7] 0.335 µM | Potency [8] 4.47 µM | Potency [6] 15.5 µM

N[C@@H](CS)C(=O)O
inactive: Potency [1] | outcome [2] | Potency [3] | outcome [5] | Potency [7]

O=C(O)/C=C/c1ccc(Cn2ccnc2)cc1
inactive: Potency [1] | outcome [2] | Potency [3] | outcome [4] | outcome [5] | max activation [8] -1.1% | Potency [6]

C=CC(=O)N1CCOCC1
inactive: Potency [1] | outcome [2] | Potency [3] | outcome [5] | Potency [7]

CC(C)[N+](C)(C)CC(O)COc1cccc2ccccc12 (stereo not drawn)
inactive: Potency [1] | outcome [2] | Potency [3] | outcome [5] | Potency [7] | max activation [8] -2.92% | Potency [9] | Potency [10]
active: Potency [6] 4.36 µM

CCCc1ccccc1O
inactive: Potency [1] | outcome [2] | Potency [3] | outcome [4] | Potency [7] | Potency [6]

CC(C)=CCC/C(C)=C/C(=O)O
inactive: Potency [1] | outcome [2] | Potency [3] | outcome [4] | Potency [7] | Potency [6]

C=CCSCC1Nc2cc(Cl)c(S(N)(=O)=O)cc2S(=O)(=O)N1 (stereo not drawn)
inactive: Potency [1] | outcome [2] | Potency [3] | outcome [4] | outcome [5] | max activation [8] 0.305%

CCCCC1CCCCC(=O)O1 (stereo not drawn)
inactive: Potency [1] | outcome [2] | Potency [3] | outcome [4] | outcome [5] | Potency [7] | Potency [6]

Cc1ncc(CSSCc2cnc(C)c(O)c2CO)c(CO)c1O
active: Potency [6] 6.17 µM
inactive: Potency [1] | outcome [2] | Potency [3] | outcome [5] | Potency [7] | max activation [8] -2.5% | Potency [9] | Potency [10]

O=C1C(CCS(=O)c2ccccc2)C(=O)N(c2ccccc2)N1c1ccccc1 (stereo not drawn)
inactive: Potency [1] | outcome [2] | Potency [3] | outcome [4] | outcome [5] | max activation [8] -2.19%

C=C(C)C(=O)NCCCN(C)C
inactive: Potency [1] | outcome [2] | Potency [3] | outcome [5] | Potency [7] | Potency [6]

Fc1ccccc1-c1ccccc1
inactive: Potency [1] | outcome [2] | Potency [3] | outcome [5] | Potency [7] | Potency [6]

O=C(O)Cc1cc(I)c(Oc2cc(I)c(O)c(I)c2)c(I)c1
active: Potency [7] 37.8 µM
inactive: Potency [1] | outcome [2] | outcome [4] | Potency [6]

CCC(=O)Nc1cccc(N)c1
inactive: Potency [1] | outcome [2] | Potency [3] | outcome [5] | Potency [7] | Potency [6]

c1cc(CN2CCCCC2)cc(OCCCNc2nc3ccccc3s2)c1
inactive: outcome [2] | outcome [4] | max activation [8] 2.06% | Potency [9]
active: Potency [1] 23.7 µM | Potency [7] 5.31 µM | Potency [10] 22.4 µM | Potency [6] 3.89 µM

C=CCn1c(=O)n([C@@H]2O[C@H](CO)[C@@H](O)[C@H]2O)c2nc(N)[nH]c(=O)c21
inactive: outcome [2] | Potency [3] | outcome [4] | outcome [5] | Potency [7] | max activation [8] -4.51% | Potency [9] | Potency [10] | Potency [6]

Cc1ccccc1C(=O)O
active: Potency [7] 30.1 µM
inactive: Potency [1] | outcome [2] | outcome [4] | outcome [5] | Potency [6]

COc1ccc(N=[N+]([O-])c2ccc(OC)cc2)cc1
active: Potency [7] 0.34 µM
inactive: Potency [1] | outcome [2] | outcome [4]

CCCC=O
inactive: Potency [1] | outcome [2] | Potency [3] | outcome [5] | Potency [7] | Potency [6]

CC(CCO)CCCC(C)(C)O (stereo not drawn)
inactive: Potency [1] | outcome [2] | outcome [4] | outcome [5] | Potency [7] | Potency [6]

CCCCNc1ccccc1
inactive: Potency [1] | outcome [2] | Potency [3] | outcome [5] | Potency [6]

NC(=O)Nc1nc2ccccc2[nH]1
inactive: Potency [1] | outcome [2] | Potency [3] | outcome [5] | Potency [7]
active: Potency [6] 31.5 µM

CC(C)(O)C(=O)c1ccc(OCCO)cc1
inactive: Potency [1] | outcome [2] | Potency [3] | outcome [5] | Potency [7] | Potency [6]

CC(=O)NC(Cc1ccccc1)C(=O)O (stereo not drawn)
inactive: outcome [2] | Potency [3] | outcome [4] | outcome [5] | Potency [7]

COc1cc(C(=O)N2CCOCC2)cc(OC)c1OC
inactive: Potency [1] | outcome [2] | outcome [4] | outcome [5] | Potency [7] | max activation [8] -6.89% and 0.152% | Potency [9] | Potency [10] | Potency [6]

CCCC(=O)O[C@]1(C(=O)CCl)[C@@H](C)C[C@H]2[C@@H]3CCC4=CC(=O)C=C[C@]4(C)[C@@]3(F)C(=O)C[C@@]21C
inactive: Potency [1] | outcome [2] | outcome [5]
active: Potency [7] 2.11 µM | Potency [8] 1 µM | Potency [9] 0.631 µM | Potency [10] 11.2 µM | Potency [6] 11 µM

CCCCOCC(C)OCC(C)O (stereo not drawn)
active: Potency [7] 27.9 µM | Potency [6] 29 µM
inactive: Potency [1] | outcome [2] | Potency [3] | outcome [5]

Nc1ncnc2c1ncn2Cc1c(F)cccc1Cl
inactive: Potency [1] | outcome [2] | Potency [3] | outcome [5] | Potency [6]

CCN(CC)S(=O)(=O)c1ccc(C(=O)O)cc1
active: Potency [6] 38.9 µM
inactive: outcome [2] | Potency [3] | outcome [4] | outcome [5] | Potency [7] | max activation [8] -1.28% | Potency [9] | Potency [10]

O=[N+]([O-])c1ccc(Oc2ccc([N+](=O)[O-])cc2)cc1
inactive: Potency [1] | outcome [2] | Potency [3] | outcome [5] | Potency [7] | Potency [6]

CCCCCOC(=O)Nc1nc(=O)n([C@@H]2O[C@H](C)[C@@H](O)[C@H]2O)cc1F
inactive: Potency [1] | outcome [2] | Potency [3] | outcome [5] | Potency [7] | max activation [8] -1.91% | Potency [9] | Potency [10] | Potency [6]

OCc1ccccn1
inactive: Potency [1] | outcome [2] | outcome [4] | outcome [5] | Potency [7] | max activation [8] -1.13% | Potency [9] | Potency [10] | Potency [6]
